# Source: PubChem BioAssay (Tox21)
# Inconclusive results are not listed. Activity calls are given as the source filed them. Calls come from the whole dose curve; as a rule, active = well fitted activation curve with a large enough effect in the repeat runs; inconclusive = weak or mixed curves; inactive = flat fitted curve, though single readings scatter.
# Assay: A CellTox Green Cytotoxicity Assay to monitor cytotoxicity in HepG2 cells - 24 hour (AID 1224878); note: nearly all actives have a fitted effect of over 45% in size
# Conditions: CellTox Green fluorescence; series mostly up to 76.8 µM; cytotoxicity: at the top concentration
# Description: National Center for Advancing Translational Sciences [NCATS]
# NIH Chemical Genomics Center [NCGC]
# U.S. Environmental Protection Agency [EPA]
# National Institutes of Environmental Health Sciences [NIEHS]
# National Toxicology Program [NTP]
# Cell-based models are critical for drug discovery. Determining the natural cytotoxic effects resulting from test compounds is an essential research activity. A CellTox Green Cytotoxicity Assay to monitor cytotoxicity in real time of continues cell culture during 40 hours of the compound treatment was used to screen Tox21 10K library compounds in HepG2 cells. CellTox Green Cytotoxicity Assay is a nonlytic, homogeneous, biofluorescent method to measure cytotoxicity in cell culture after experimental manipulation. The assay system uses a proprietary asymmetric cyanine dye that is excluded from viable cells but preferentially stains the dead cell's DNA. […] Viable cells produce no appreciable increases in fluorescence. Therefore, the fluorescence signal produced by the binding interaction with dead cell DNA is proportional to cytotoxicity.
# The mixture of HepG2 cell suspension and reagents were dispensed at 600cells/6 ul/well in 1536-well tissue culture treated black solid bottom plates using a Multidrop dispenser. After the assay plates were incubated at a 37 C/5% CO2 incubator for 5 hours, 23 nL of compounds dissolved in DMSO, positive and negative controls was transferred to the assay plate by a pintool work station. The plates were incubated at 37 C for 40 hours. The fluorescence intensity were measured at 0h, 8h, 16h, 24h, 32h and 40h time points using ViewLux plate reader during compound treatment.
# % is set by controls: 0 for no effect and ±100 for the full control effect; potency is the fitted concentration of half-maximal effect.
Structure (SMILES),cytotoxicity,Potency
Nc1nc(-c2ccc([N+](=O)[O-])cc2)cs1,-3.48% (inactive),
CCCCCCCC(=O)Oc1c(Br)cc(C#N)cc1Br,4.27% (inactive),
Cc1ccc(Cl)cc1N,-1.17% (inactive),
CCCCOCCOC(=O)c1cccnc1,0.0902% [at 35.3 µM] (inactive),
CCN(Cc1cccc(S(=O)(=O)O)c1)c1ccc(C(=C2C=CC(=[N+](CC)Cc3cccc(S(=O)(=O)O)c3)C=C2)c2ccc(O)cc2S(=O)(=O)[O-])cc1,-9.91% [at 35.3 µM] (inactive),
Cc1c[nH]c2ccccc12,0.273% [at 35.3 µM] (inactive),
COC1CCC=CO1 (stereo not given),0.619% (inactive),
CC1=C2[C@@H]([C@H](C)CC[C@H]2/C=C(\C)C(=O)O)[C@H](O)C1,0.182% (inactive),
CSSc1ccoc1C,-10.4% (inactive),
CNc1c2c(nn1C)CCCC2,1.01% [at 35.3 µM] (inactive),
C1CCCCC1,-0.199% (inactive),
COC(OC)OC,-2.77% (inactive),
CCCCCCCCCCCCCOC(=O)CCSCCC(=O)OCCCCCCCCCCCCC,-0.358% [at 15.8 µM] (inactive),
C1=CCC2CC=CC2C1 (stereo not given),3.26% (inactive),
O=C(O)CN1C(=O)c2cccc3cccc(c23)C1=O,-10.8% [at 35.3 µM] (inactive),
O[C@@H](CNC[C@H](O)[C@H]1CCc2cc(F)ccc2O1)[C@@H]1CCc2cc(F)ccc2O1,,10.7 µM (active)
O=C(c1ccccc1)C1CCC1,,38.9 µM (active)
CC(C)C1CCC(C(=O)N[C@H](Cc2ccccc2)C(=O)O)CC1 (stereo not given in full),11% [at 35.3 µM] (inactive),
COc1ccc2nc(S(=O)Cc3ncc(C)c(OC)c3C)[nH]c2c1 (stereo not given),,inactive
CC(C)(O)CCc1ccccc1,-0.135% (inactive),

Structure (SMILES),cytotoxicity,Potency
CC(=O)c1ccc[nH]1,-19.4% (inactive),
Nc1nc2ccc(OC(F)(F)F)cc2s1,6.22% [at 35.3 µM] (inactive),
CC(C)c1ccc(C(=O)N=C(N)N)cc1S(C)(=O)=O,-1.76% [at 35.3 µM] (inactive),
Cc1ccc(N(CC2=NCCN2)c2cccc(O)c2)cc1,2.17% [at 35.3 µM] (inactive),
CO[C@@H]1[C@@H](OC)[C@H](C)[C@@](O)(CC(=O)O)O[C@H]1[C@H](C)[C@H]1O[C@@]2(CC[C@@](C)([C@H]3CC[C@@](C)([C@@H]4O[C@@H]([C@H]5O[C@](C)(O)[C@H](C)C[C@@H]5C)C[C@@H]4OC4C[C@H](OC)[C@@H](OC)[C@H](C)O4)O3)O2)C[C@H](O)[C@H]1C (stereo not given in full),,12 µM (active)
C=C(C)C(=O)OCCC(F)(F)C(F)(F)C(F)(F)C(F)(F)C(F)(F)C(F)(F)F,-13.3% (inactive),
O=C(C(=O)c1ccco1)c1ccco1,-11.5% (inactive),
CC(=O)OCC(=O)[C@@]1(OC(C)=O)[C@@H](C)C[C@H]2[C@@H]3C[C@H](F)C4=CC(=O)C=C[C@]4(C)[C@@]3(F)[C@@H](O)C[C@@]21C,-15.4% [at 35.3 µM] (inactive),
CCCCCCCCCCCSCC(=O)O,1.17% (inactive),
Cc1ccc2nc(N)[nH]c(=O)c2c1Sc1ccncc1,-5.96% [at 35.3 µM] (inactive),
CCCC(=O)OC(=O)CCC,7.13% (inactive),
CCOC(=O)Oc1ccc(CCNC(=O)[C@H](CCSC)NC(C)=O)cc1OC(=O)OCC,-0.755% [at 35.3 µM] (inactive),
Nc1ccc(S(=O)(=O)NCc2ccccc2)cc1,8.65% [at 35.3 µM] (inactive),
O=C(O)CCS,-6.04% (inactive),
COC(=O)C1=C(C)NC(C)=C(C(=O)OC(C)(C)CN(C)CCC(c2ccccc2)c2ccccc2)C1c1cccc([N+](=O)[O-])c1 (stereo not given),-4% [at 35.3 µM] (inactive),
O=C1CC[C@@H](C(=O)O)N1,-5.72% [at 35.3 µM] (inactive),
CC(C)N(C)C,8.17% (inactive),
CCC(C)(C)C(=O)O,-1.7% (inactive),
CCSC(=O)N(CC)CC,-11.1% (inactive),
CC[C@H]1OC(=O)[C@H](C)[C@@H](O[C@H]2C[C@@](C)(OC)[C@@H](O)[C@H](C)O2)[C@H](C)[C@@H](O[C@@H]2O[C@H](C)C[C@H](N(C)C)[C@H]2O)[C@](C)(O)C[C@@H](C)CN(C)[C@H](C)[C@@H](O)[C@]1(C)O,-3.35% [at 35.3 µM] (inactive),
